Screens from PubChem.
Hits are enriched below; roughly 6.9% of the tested compounds scored in any of these assays.
SW480 rereplic – induces DNA re-replication in SW480 colon adenocarcinoma cells; SW480 DNA re-replication, Hoechst DNA content imaging, 48 h; Potency, µM (series often up to 46.1 µM), for inactives: top-dose re-replication activation, hits mostly activators; hit rate 1.8% among 340,000; further: potency means the concentration at half of the fitted maximal effect; % of control where 0% means no effect; nearly all actives have a fitted effect of over 55% in size
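First, 250 cells per well were seeded. Next, compound or vehicle (23 nL) was pinned in, plates sat 48 hr at 37 C. Finally Hoechst was added for 40 min before fluorescence scanning.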
KB-V1 MDR tox – kills drug-selected multidrug resistant KB-V1 cells; KB-V1 MDR cells viability, CellTiter-Glo, 72 h; Potency, µM (top dose mostly 46.1 µM), most hits filed as cytotoxic; hit rate 3.4% among 400,000; AID 1347076; further: potency means the concentration at half of the fitted maximal effect; on the % scale 0 is the no-effect control and ±100 the full control effect; nearly all actives have a fitted effect of over 60% in size
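Following 72 h at 37 degrees C with compound, KB-V1 cell viability was read by CellTiter-Glo luminescence, medium being phenol-red-free DMEM plus 10% FBS; concentration-response parameters came from normalized, curve-fitted qHTS data.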
KB-3-1 tox – KB-3-1 parental cell cytotoxicity | KB-3-1 viability, CellTiter-Glo ATP luminescence, 72 h | Potency, µM (highest dose often 46.1 µM), usual class: cytotoxic | hit rate 1.4% among 400,000; further: potency means the concentration at half of the fitted maximal effect; on the % scale 0 is the no-effect control and ±100 the full control effect; nearly all actives have a fitted effect of over 60% in size
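Parental KB-3-1 adenocarcinoma cells in phenol-red-free DMEM with 10% FBS were pin-treated with compounds at several concentrations, incubated 72 h at 37 °C, and viability read by CellTiter-Glo luminescence; concentration-effect curves were fitted after normalization.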
Giardia kill – Giardia lamblia killing | Giardia lamblia trophozoite viability | activity change, % at 7.66 µM, hits read low | hit rate 0.15% among 340,000; in the data active means activity change below about -80%; inconclusive means between about -30% and that limit;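 further: parasites exposed to compound for two days anaerobically before the ATP read; on the % scale 0 is the no-effect control and ±100 the full control effect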
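Giardia lamblia trophozoites (100 cells/well) were incubated with compounds for 48 h at 37 deg C under anaerobic conditions. Viability was read as ATP content by one-step luminescence after 15-30 min at room temperature.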
MCF10A rerep – DNA re-replication induction in MCF 10a cells; Potency, µM (highest dose often 46.1 µM), inactives show at the highest dose activity, positive = re-replication, hits mostly activators; MCF 10A DNA re-replication, Hoechst nuclear intensity, 48 h; hit rate 2.9% among 350,000; AID 624296; further: potency means the concentration at half of the fitted maximal effect; % of control where 0% means no effect; nearly all actives have a fitted effect of over 50% in size
S-ASM inh – inhibitors of human secretory acid sphingomyelinase; placental ASM, HMU-PC fluorogenic substrate, 60 min; AID 504937; Potency, µM (top dose mostly 57.5 µM), without a hit: top-dose activity change, negative = inhibition, actives largely listed as inhibitors; hit rate 0.006% among 340,000; further: potency means the concentration at half of the fitted maximal effect
Target sequence (P17405 47-631 limits assumed): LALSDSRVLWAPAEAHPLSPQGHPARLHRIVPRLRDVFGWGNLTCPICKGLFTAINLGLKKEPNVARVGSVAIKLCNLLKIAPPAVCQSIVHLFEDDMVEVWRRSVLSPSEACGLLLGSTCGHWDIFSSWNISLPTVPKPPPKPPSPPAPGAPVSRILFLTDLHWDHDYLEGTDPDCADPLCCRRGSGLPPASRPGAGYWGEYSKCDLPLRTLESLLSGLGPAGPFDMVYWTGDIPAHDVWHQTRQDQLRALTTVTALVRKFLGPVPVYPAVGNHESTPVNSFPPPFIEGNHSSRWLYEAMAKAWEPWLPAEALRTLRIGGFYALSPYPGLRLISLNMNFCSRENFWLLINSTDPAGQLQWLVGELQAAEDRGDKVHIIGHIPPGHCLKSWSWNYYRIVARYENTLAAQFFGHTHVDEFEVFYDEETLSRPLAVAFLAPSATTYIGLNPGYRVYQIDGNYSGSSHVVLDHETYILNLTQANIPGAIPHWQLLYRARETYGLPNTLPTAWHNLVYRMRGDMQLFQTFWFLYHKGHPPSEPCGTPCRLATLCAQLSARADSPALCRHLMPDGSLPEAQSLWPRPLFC
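Human placenta-derived ASM enzyme was preincubated with compound for 10 minutes at room temperature, then given fluorogenic substrate HMU-PC0 (9 uM final) for 60 minutes at 37 °C; a pH 10 stop preceded fluorescence reading at Ex 386/Em 447 nm.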
* marks the source's active call; other numbers are inactive results; i = inactive; u = inconclusive; x = no result given; [ ] = another dose, or the depositor's remark. Unless noted, the call rests on the fitted dose curve; in most records, active means well fitted curve in the direction sought with a large enough effect; inconclusive means small, poorly fitted or top-dose-only effect, or another doubt; inactive means no such curve, though single readings can be large; an effect the other way counts as inactive or inconclusive.

SMILES	SW480 rereplic	KB-V1 MDR tox	KB-3-1 tox	Giardia kill	MCF10A rerep	S-ASM inh
C=CCn1c(COc2ccc(OC)cc2)nnc1SCn1nnc2ccccc2c1=O	-30%	21µM*	i	2	-67%	-2%
Cc1ccc(NC(=O)CN2C(=O)CC(c3ccco3)Sc3ccccc32)cc1Cl (configuration not stated)	x	i	i	x	x	x
COc1ccc(CC2S/C(=N/N=C/c3ccccc3O)NC2=O)cc1 (configuration not stated)	2.9µM*	i	u	-14	23µM*	10%
O=C1Cc2cc(S(=O)(=O)N3CCN(c4ccc(C(F)(F)F)cc4)CC3)ccc2N1	x	i	i	x	x	x
O=C(NCc1ccco1)c1ccc2ccccc2n1	-4%	i	i	4	0%	-3%
CS(=O)(=O)N(CC(=O)NCCSC1CCCCC1)c1cccc(F)c1	-6%	15µM*	i	-8	u	3%
CC(=O)Nc1cccc(NC(=O)CSc2nc(C)c(C)c(C)c2C#N)c1	24%	u	i	-1	6%	1%
Cc1oc(-c2ccc(Cl)cc2)nc1CN1CCCC(C(=O)NCc2ccccc2)C1 (configuration not stated)	x	i	i	x	x	x
COc1ccc(-c2cc(C(F)F)n3ncc(C(=O)N4CCSCC4)c3n2)cc1	5.2µM*	i	i	27	u	249%
CN(Cc1ccccc1)S(=O)(=O)c1ccc(NC(=S)NC(=O)C2CCCC2)cc1	3.3µM*	4.1µM*	6.5µM*	-6	15µM*	-6%
COc1ccc(-c2c(-c3ccc(OCC(=O)NN)cc3O)n[nH]c2C(F)(F)F)cc1	u	i	i	-2	23µM*	-6%
COCc1cc(=O)[nH]c(SCCS(=O)(=O)c2ccc(C)cc2)n1	-6%	i	i	14	-1%	9%
COc1ccc(-n2nnnc2C(c2ccccc2OC(F)(F)F)N2CCN(C/C=C/c3ccccc3)CC2)cc1 (configuration not stated)	x	u	i	x	x	x
COc1ccc(NC(=O)C2Cc3c(-c4cccc(C(C)=O)c4)ccnc3O2)cc1 (configuration not stated)	x	u	4.1µM*	x	x	x
Cc1cccc(N(CC(=O)NC2CCCC2)C(=O)CCC(=O)Nc2ccccn2)c1	-2%	u	i	3	6%	4%
Cc1nc2ccccc2c(=O)n1/N=C/c1ccc(N(C)C)cc1	-3%	i	i	26	11%	10%
CCC(C)(c1nnnn1-c1c(C)cccc1C)N(N=O)c1cccc(C(F)(F)F)c1 (configuration not stated)	u	16µM*	u	9	22%	7%
C[C@@H](C(=O)O)c1ccc(C(=O)c2cccs2)cc1	-8%[20.6 µM]	x	x	x	-4%[20.6 µM]	x
CC(C)C1C(C#N)=C(N)Oc2n[nH]c(-c3ccc4ccccc4c3)c21 (configuration not stated)	u	8.2µM*	u	-2	-3%	28%
COc1ccccc1C(=O)Nc1ccc(S(=O)(=O)N2CCCC2)cc1	-1%	18µM*	i	8	2%	-2%
Brc1ccc(CN2CCc3nc(N4CCN(c5ncccn5)CC4)ncc3C2)cc1	x	i	i	x	x	x
COc1cccc(NS(=O)(=O)c2ccc3c(c2)[C@H]2C=CC[C@H]2[C@@H](c2ccccc2Cl)N3)c1	x	i	u	x	x	x
COCCn1c(C)cc(O)c(C(c2ccccc2)N2CCN(c3ccc(F)cc3)CC2)c1=O (configuration not stated)	x	i	i	x	x	x
COc1ccc(OC)c(C(c2nnnn2C2CCCC2)N2CCc3ccccc3C2)c1 (configuration not stated)	-3%	16µM*	u	-14	-1%	-1%
Cc1cc(N/N=C/c2ccc3c(c2)OCO3)nc2ccccc12	u	i	i	24	16µM*	316%
SMILES	SW480 rereplic	KB-V1 MDR tox	KB-3-1 tox	Giardia kill	MCF10A rerep	S-ASM inh
O=C(CN1C(=O)C2C3C=CC(C3)C2C1=O)OCC(=O)c1ccc([N+](=O)[O-])cc1 (configuration not stated)	-4%	i	i	-5	u	5%
Cc1ccc(-n2c(C)cc(C(=O)C(=O)Nc3ccccc3)c2C)c(C)c1	x	i	i	x	x	x
CCOC(=O)N1CCC(n2c(SCC(=O)NCc3ccco3)nc3ccsc3c2=O)CC1	-1%	2.1µM*	u	13	21%	0%
O=C(CCC1CCCCC1)NNC(=O)c1cnccn1	2.9µM*	u	i	-22	u	-2%
Cc1c2cnn(CC(=O)NC(C)C)c(=O)c2c(C)n1Cc1cccc(Cl)c1	x	i	i	x	x	x
N#CC(=C1C=CC(=NO)C(Cl)=C1)c1ccccc1	x	u	6.5µM*	x	x	x
CC(C)NC(=O)C1CCN(c2nc3ccccc3nc2C(F)(F)F)CC1	x	u	i	x	x	x
COc1ccc(NC(=O)c2ccco2)cc1NC(=O)COc1ccc(C)cc1C	x	i	i	x	x	x
COc1cc(OC)c(NC(=O)c2c(C)nn(-c3ccc(C)cc3)c2-n2cccc2)cc1Cl	x	u	23µM*	x	x	x
COc1ccc2c(c1)CCc1c(C(=O)N3CCOCC3)noc1-2	-2%	16µM*	i	4	7%	0%
O=C(NC1=C(Nc2ccc(Cl)cc2)C(=O)c2ccccc2C1=O)c1ccccc1	u	21µM*	18µM*	-15	3%	-14%
CCc1cccc(NC(=O)Cn2c(-c3ccc(F)cc3)cc(C(C)=O)c2C)c1	x	i	i	x	x	x
CN(CC(=O)Nc1ccc(S(=O)(=O)N2CCCC2)cc1)CC(=O)Nc1ccc(F)c(F)c1F	-4%	u	i	-13	6%	2%
COc1ccc(CN(Cc2ccccc2)C(=O)Nc2ccccc2)cc1COc1ccc(NC(C)=O)cc1	x	x	x	-9	x	x
CCCCN(C)c1nc(-c2ccco2)c2c(c1C#N)CC(C)(C)OC2	16µM*	i	i	5	u	222%
Cc1nc(-c2cccnc2)sc1C(=O)Nc1ccc(C(F)(F)F)cc1	-6%	u	i	-1	-1%	-14%
CCc1ccc(S(=O)(=O)Nc2cccc(-c3ccc(N4CCOCC4)nn3)c2)cc1	x	i	i	x	x	x
Cc1ccc(C)c2sc(N3CCN(C(=O)c4ccc([N+](=O)[O-])o4)CC3)nc12	u	u	u	-15	9.2µM*	-4%
CCC(C)n1cnc2c(c1=O)c1nc3ccccc3nc1n2Cc1ccc(OC)cc1 (configuration not stated)	10%	15µM*	i	10	u	143%
O=C(Nc1ccccc1Cl)C1CCCN(c2ncnc3c2nc2n3CCCCC2)C1 (configuration not stated)	9%	7.3µM*	i	22	u	-6%
COc1cccc(OCc2cc(C3Nc4ccccc4C(=O)N3Cc3ccco3)ccc2OC)c1 (configuration not stated)	1%	4.1µM*	i	-1	19%	120%
CCN(CC(=O)Nc1cc(Cl)ccc1C)C(=O)c1oc2ccc(OC)cc2c1C	-4%	16µM*	i	-22	15%	-15%
